Most compounds without a hit are left out; they make up all but 17% or so of the library.
DT40 TDP1 CPT = growth inhibition of DT40 Tdp1-/-;hTDP1 cells with camptothecin (screen for TDP1 inhibitors) | chicken DT40 Tdp1-/-;hTDP1 cells + 20 nM CPT, ATP luminescence, 48 h | AID 686979 | 420,000 tested, 12% active | Potency, µM (highest dose often 46.2 µM), most hits filed as inhibitors; note: nearly all actives have a fitted effect of over 55% in size
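Cell growth measured by CellTiter-Glo luminescence after a minimum 48 h, 37 C compound exposure with 20 nM CPT in Tdp1-knockout DT40 cells stably expressing hTDP1, seeded 400/well; qHTS titration format.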
ATXN2 expr inh = ATXN2 expression inhibition. HEK-293 ATXN2-luciferase reporter, luminescence, 24 h. Potency, µM (top dose mostly 57 µM), actives largely listed as inhibitors. 360,000 tested, 0.72% active. AID 1745845; note: nearly all actives have a fitted effect of over 55% in size
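ATXN2-luciferase reporter cells (luciferase flanked by upstream and downstream ATXN2 gene portions) were treated 24 h at 37 °C with compounds at up to 57 uM. SteadyGlo luminescence gave expression; GF-AFC fluorescence gave viability.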
HepG2 tox = counter-screen for TGF-b inhibitors: cytotoxicity in HepG2 cells; 410,000 tested, 0.76% active; Potency, µM (highest dose often 46.1 µM), most hits filed as cytotoxic; AID 588856; HepG2 CAGA-GFP viability, ATP luminescence, 18 h
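CellTiter-Glo luminescence gave cytotoxicity after 18 hours at 37 degrees C. The cells were HepG2 CAGA-GFP in 1% FBS DMEM, stimulated with 500 pg/mL TGF-beta after compound addition. %Activity was normalised to no-cell wells (complete cell-killing) and DMSO (no toxicity), and curves were fitted and classified.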
TGFb SMAD3 inh = inhibitors of TGF-b signaling | HepG2 CAGA-GFP TGF-b/SMAD3 reporter, GFP fluorescence, 18 h; TGF-beta stimulated, 500 pg/mL final | Potency, µM (series often up to 46.1 µM), usual class: inhibitors | 410,000 tested, 1.2% active | AID 588855; note: nearly all actives have a fitted effect of over 65% in size
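First, reporter cells (HEPG2 CAGA-GFP) rested 2 h at 37 degrees C. Next, compounds were pinned in and TGF-beta added to 500 pg/mL final. After 18 h, GFP was imaged per cell and summed per well.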
ATXN viability = cell viability loss in ATXN counter-screen | S2 cells (HEK-293 line with an ATXN2-luciferase reporter) viability, CellTiter-Fluor protease fluorescence, 24 h | Potency, µM (series often up to 56.7 µM), most hits filed as cytotoxic | 400,000 tested, 0.49% active | AID 651635; note: nearly all actives have a fitted effect of over 40% in size
DT40 TDP1 no CPT = qHTS for Inhibitors of human tyrosyl-DNA phosphodiesterase 1 (TDP1): qHTS in cells in absence of CPT | DT40 Tdp1-/- hTDP1 cells, no CPT, ATP luminescence, 48 h | Potency, µM (top dose mostly 46.2 µM), most hits filed as inhibitors | 420,000 tested, 15% active | AID 686978, 2013; note: nearly all actives have a fitted effect of over 55% in size
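DT40 Tdp1-/-;hTDP1 cells, no CPT (DMSO vehicle only), 400 cells/well; compounds pin-transferred; ≥48 hr, 37 °C; CellTiter-Glo 30 min RT dark, luminescence read.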
Hits are given with their value; [ ] = another dose, or the depositor's remark. Calls come from the whole dose curve; as a rule, active = well fitted curve in the direction sought with a large enough effect; inconclusive = small, poorly fitted or top-dose-only effect, or another doubt; inactive = no such curve, though single readings can be large; an effect the other way counts as inactive or inconclusive.

For O=C1CC(C(=O)Nc2nccs2)C(c2ccccc2)O1 (stereo unspecified) the results were DT40 TDP1 CPT inactive, ATXN2 expr inh inactive, HepG2 tox inactive, TGFb SMAD3 inh inactive, ATXN viability inactive and DT40 TDP1 no CPT inactive.
Cc1cccc(C(=O)NCC(c2ccc3c(c2)OCO3)N2CCOCC2)c1 (stereo unspecified) was read as DT40 TDP1 CPT inconclusive, ATXN2 expr inh inactive, HepG2 tox inactive, TGFb SMAD3 inh inactive, ATXN viability inactive and DT40 TDP1 no CPT 23µM.
For Cc1cc(N2CCN(C)CC2)nc2ccc(NC(=S)NCCCN3CCN(C)CC3)cc12 the results were DT40 TDP1 CPT inconclusive, HepG2 tox inactive, TGFb SMAD3 inh inactive, ATXN viability inactive and DT40 TDP1 no CPT inconclusive.
For COC(=O)c1ccc(NC(=O)CC2C(=O)N(c3ccc(Cl)cc3)C(=O)N2Cc2ccco2)cc1 (stereo unspecified) the results were DT40 TDP1 CPT 16.4µM, HepG2 tox inactive, TGFb SMAD3 inh inconclusive and DT40 TDP1 no CPT 18.4µM.
Screening CCCNC(=O)C1(C)CCCN(Cc2cc(-c3ccccc3)n(C)n2)C1 (stereo unspecified) returned DT40 TDP1 CPT 16µM, ATXN2 expr inh inactive, HepG2 tox inactive, TGFb SMAD3 inh inactive, ATXN viability inactive and DT40 TDP1 no CPT inconclusive.
CCc1nn2c(=O)cc(COC(=O)c3ccccc3)nc2s1 was read as DT40 TDP1 CPT inactive, ATXN2 expr inh inactive, HepG2 tox inactive, TGFb SMAD3 inh inactive, ATXN viability inactive and DT40 TDP1 no CPT inactive.
CN(Cc1ccccc1)C(=O)c1cccc(NC(=O)Cc2ccc(NC(=O)C3CCCN(C(=O)CCc4ccccc4)C3)cc2)c1 (stereo unspecified) was read as DT40 TDP1 CPT 23µM, ATXN2 expr inh inactive, HepG2 tox inactive, TGFb SMAD3 inh inactive, ATXN viability inactive and DT40 TDP1 no CPT 15µM.
For CCc1cccc(C)c1NC(=O)C(C)Sc1nc2c(c(=O)[nH]1)CCCC2 (stereo unspecified) the results were DT40 TDP1 CPT inactive, ATXN2 expr inh inactive, HepG2 tox inactive, TGFb SMAD3 inh inactive, ATXN viability inactive and DT40 TDP1 no CPT inconclusive.
O=C(Nc1ccc2oc(-c3cccnc3)nc2c1)c1ccc(-c2ccccc2OC(F)(F)F)o1 was read as DT40 TDP1 CPT 10µM, ATXN2 expr inh inactive, HepG2 tox inactive, TGFb SMAD3 inh inconclusive, ATXN viability inconclusive and DT40 TDP1 no CPT 9.2µM.
Screening O=c1c(OC2OC(CO)C(O)C(O)C2OC2OC(CO)C(O)C(O)C2OC2OC(CO)C(O)C(O)C2O)c(-c2ccc(O)c(O)c2)oc2cc(O)cc(O)c12 (stereo unspecified) returned DT40 TDP1 CPT 15µM, ATXN2 expr inh inactive, HepG2 tox inactive, TGFb SMAD3 inh inactive, ATXN viability inactive and DT40 TDP1 no CPT 21µM.
`Cc1cccc(N2CCN(C(=O)C3CCC(CNS(=O)(=O)c4ccc(Br)s4)CC3)CC2)c1C` (stereo unspecified) gave DT40 TDP1 CPT inconclusive, ATXN2 expr inh inactive, HepG2 tox inactive, TGFb SMAD3 inh inactive, ATXN viability inactive and DT40 TDP1 no CPT inconclusive.
For CCCCn1c(N)c(N(CCOC)C(=O)COC(=O)/C=C/c2ccc(Br)cc2)c(=O)[nH]c1=O the results were DT40 TDP1 CPT inactive, ATXN2 expr inh inactive, HepG2 tox inactive, TGFb SMAD3 inh inactive, ATXN viability inactive and DT40 TDP1 no CPT inactive.
COCCNC(=S)N(CCc1c(C)[nH]c2ccc(Cl)cc12)Cc1cccs1 was read as DT40 TDP1 CPT inconclusive, ATXN2 expr inh inconclusive, HepG2 tox inactive, TGFb SMAD3 inh inconclusive, ATXN viability inconclusive and DT40 TDP1 no CPT inconclusive.
CCOc1ccc(CCNC(=O)c2cc3sc(CC)cc3n2C)cc1OCC was read as DT40 TDP1 CPT 14.6µM, HepG2 tox inactive, TGFb SMAD3 inh inconclusive and DT40 TDP1 no CPT 11.6µM.
Screening CN(C)C(=S)Nc1cccc(C(F)(F)F)c1 returned DT40 TDP1 CPT 26µM, ATXN2 expr inh inactive, HepG2 tox inactive, TGFb SMAD3 inh inactive, ATXN viability inactive and DT40 TDP1 no CPT inconclusive.
`CC(=O)Nc1ccc(S(=O)(=O)N2CCC(c3ccncc3)CC2)cc1` gave DT40 TDP1 CPT 5.17µM, HepG2 tox inactive, TGFb SMAD3 inh inconclusive and DT40 TDP1 no CPT 2.59µM.
For Cc1ccccc1NC(=O)Cc1nc(COC(=O)c2cccc([N+](=O)[O-])c2)cs1 the results were DT40 TDP1 CPT inactive, ATXN2 expr inh inactive, HepG2 tox inactive, TGFb SMAD3 inh inactive, ATXN viability inactive and DT40 TDP1 no CPT inactive.
`COc1ccc(-c2cc(NC(C)=O)c3ncc(-c4cccc(C(C)=O)c4)n3c2)cc1OC` gave DT40 TDP1 CPT 21µM, ATXN2 expr inh inactive, HepG2 tox inactive, TGFb SMAD3 inh inactive, ATXN viability inconclusive and DT40 TDP1 no CPT 21µM.
`CCc1ccc(NC(=O)[C@H](C)NC(=O)C2CCN(C(=O)[C@@H](NC(=O)OC(C)(C)C)C(C)C)CC2)cc1` gave DT40 TDP1 CPT inactive, HepG2 tox inactive, TGFb SMAD3 inh inactive, ATXN viability inactive and DT40 TDP1 no CPT inactive.
`CCOC(=O)N1CCN(C(=O)c2[nH]c(C(F)(F)F)nc2-c2ccccc2)CC1` gave DT40 TDP1 CPT 16µM, ATXN2 expr inh inactive, HepG2 tox inactive, TGFb SMAD3 inh inactive, ATXN viability inactive and DT40 TDP1 no CPT 16µM.
`CC(C)S(=O)(=O)N1CCCC(c2cc(C(=O)NCc3ccccc3)no2)C1` (stereo unspecified) gave DT40 TDP1 CPT inactive, ATXN2 expr inh inactive, HepG2 tox inactive, TGFb SMAD3 inh inactive, ATXN viability inactive and DT40 TDP1 no CPT inactive.
Screening COc1ccc(Cl)cc1-c1cc(C(=O)NCc2cccc(Cl)c2)[nH]n1 returned DT40 TDP1 CPT inconclusive, ATXN2 expr inh inconclusive, HepG2 tox inactive, TGFb SMAD3 inh inconclusive, ATXN viability inconclusive and DT40 TDP1 no CPT inconclusive.
Screening CCOC(=O)COc1cccc(C2NC(=O)c3ccccc3O2)c1 (stereo unspecified) returned DT40 TDP1 CPT inactive, ATXN2 expr inh inactive, HepG2 tox inactive, TGFb SMAD3 inh inconclusive, ATXN viability inactive and DT40 TDP1 no CPT inactive.
`COc1cccc(NC(=O)Cn2nnc(-c3nc(-c4ccccc4)no3)c2N)c1` gave DT40 TDP1 CPT inconclusive, HepG2 tox inactive, TGFb SMAD3 inh inconclusive and DT40 TDP1 no CPT 18.4µM.
For CC1CC(C)CN(CC(=O)Nc2cc(S(=O)(=O)N3CCOCC3)ccc2N2CCCC2)C1 (stereo unspecified) the results were DT40 TDP1 CPT inconclusive, ATXN2 expr inh inactive, HepG2 tox inactive, TGFb SMAD3 inh inactive, ATXN viability inactive and DT40 TDP1 no CPT inconclusive.
For COc1ccc2c(c1)CCCN2C(N)=Nc1ccc(Cl)cc1 the results were DT40 TDP1 CPT inconclusive, ATXN2 expr inh inconclusive, HepG2 tox inactive, TGFb SMAD3 inh inactive, ATXN viability inactive and DT40 TDP1 no CPT 23µM.
`O=C(O)c1cc(-c2ccc3c(c2)OCO3)nc2ccc(Cl)cc12` gave DT40 TDP1 CPT inactive, ATXN2 expr inh inactive, HepG2 tox inactive, TGFb SMAD3 inh inactive, ATXN viability inactive and DT40 TDP1 no CPT inactive.
Screening CN(Cc1ccccc1)C(=O)c1cccc(NC(=O)Cc2ccc(NC(=O)C3CCCN(C(=O)C4CCCCC4)C3)cc2)c1 (stereo unspecified) returned DT40 TDP1 CPT 16µM, ATXN2 expr inh inactive, HepG2 tox inactive, TGFb SMAD3 inh inconclusive, ATXN viability inconclusive and DT40 TDP1 no CPT inconclusive.
